The record followed here is PubChem BioAssay (NCI).

Test systems include NCI-H23 lung; NCI-H226 lung; NCI-H322M lung; HOP-62 NSCLC; NCI-H460 lung; HOP-92 NSCLC; NCI-H522 lung; A549/ATCC NSCLC; 786-0 renal; COLO 205 colon; DU-145 prostate; K-562 leukemia; MALME-3M melanoma; MDA-MB-231 breast; RXF 393 renal; SF-268 CNS; SF-295 CNS; SF-539 CNS; UACC-257 melanoma; M14 melanoma.
What all share (assay): NCI-60 one-dose screen, 48 h (100 = growth as untreated, 0 = no growth, -100 = all killed)
Holding throughout (conditions): 10 µM unless noted

Structures are written as SMILES. The panel holds about 83,000 compounds, 20% with a hit somewhere; the sample as a whole holds those more often.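 Plates (96-well) were seeded with cells, treated with compound at one concentration, and incubated for 48 hours before percent growth was determined.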 A number with no mark means an inactive call. Activity calls are given as the source filed them. The calls were made as follows: active = growth percent below 10; inactive = the rest.

On to `CCCCCCNC(=O)Oc1ccc(/C(=C(\C)c2ccc(Cl)cc2)c2ccc(OCCN3CCCCC3)cc2)cc1`, for which the growth was 48.5% in the experiment on NCI-H23 lung; 91.2% with NCI-H226 lung; 84.9% in the experiment on NCI-H322M lung; 68.5% with HOP-62 NSCLC; 23.8% in the experiment with NCI-H460 lung; 47.6% with HOP-92 NSCLC. Also, the growth in the experiment on NCI-H522 lung is 69.1%; in the experiment on A549/ATCC NSCLC, 48.9%; in the experiment with 786-0 renal, 23.7%; in the experiment on COLO 205 colon, -35.8% (active); in the experiment on DU-145 prostate it was 69.3%; with K-562 leukemia it was 1.22% (active). Besides, the growth in the experiment with MALME-3M melanoma is 31.6%; in the experiment with MDA-MB-231 breast, 53.4%; in the experiment on RXF 393 renal, 24.1%; in the experiment with SF-268 CNS, 56.6%; in the experiment with SF-295 CNS it was 48.2%; with SF-539 CNS it was 42.5%. The growth with UACC-257 melanoma is 18.6%; in the experiment with M14 melanoma, -33.5% (active).
For the compound `CN1C(=O)CNC(=O)[C@H](NC(=O)c2nc3ccccc3cc2O)CSSC[C@H]1C(=O)NCCc1nc2ccccc2cc1O`, the growth is 64.1% in the experiment on NCI-H23 lung; 83.8% in the experiment with NCI-H226 lung; 62.9% in the experiment on NCI-H322M lung; 82.1% in the experiment on HOP-62 NSCLC; 8.06% (active) in the experiment on NCI-H460 lung; 128% in the experiment on HOP-92 NSCLC. The growth was 42.9% with NCI-H522 lung; 38.8% in the experiment with A549/ATCC NSCLC; 112% with 786-0 renal; 1.34% (active) in the experiment on COLO 205 colon; 38.6% with DU-145 prostate; 5.35% (active) in the experiment on K-562 leukemia. In addition, the growth in the experiment on MALME-3M melanoma is 110%; with RXF 393 renal it was 100%; in the experiment on SF-268 CNS, 46.4%; in the experiment on SF-295 CNS, 68.3%; with SF-539 CNS, 94.2%; in the experiment on UACC-257 melanoma, 79.2%. Besides, in the experiment on M14 melanoma, the growth is 6.87% (active).
Take `CN1C(=O)CNC(=O)[C@H](NC(=O)c2nc3ccccc3cc2O)CSSC[C@H]1C(=O)NCCCc1nc2ccccc2cc1O`: the growth with NCI-H23 lung is 67.2%; with NCI-H226 lung, 85.8%; with NCI-H322M lung it was 70.6%; with HOP-62 NSCLC it was 81.8%; in the experiment with NCI-H460 lung, 13.4%; with HOP-92 NSCLC it was 120%. The growth was 60.4% in the experiment on NCI-H522 lung; 48.3% in the experiment on A549/ATCC NSCLC; 113% in the experiment with 786-0 renal; -9.63% (active) in the experiment on COLO 205 colon; 42.3% in the experiment on DU-145 prostate; 18.4% in the experiment with K-562 leukemia. For the same compound, the growth is 110% in the experiment with MALME-3M melanoma; 102% with RXF 393 renal; 49.5% in the experiment on SF-268 CNS; 91.9% with SF-295 CNS; 82% with SF-539 CNS; 83.9% in the experiment on UACC-257 melanoma. For the same compound, in the experiment with M14 melanoma, the growth is 14.3%.
Take `CCOC(=O)Cn1c(=O)c2c(c3ccccc3n2C)n2nnc(-c3ccccc3)c12`: the growth in the experiment on NCI-H23 lung was 102%; with NCI-H226 lung, 128%; in the experiment on NCI-H322M lung, 115%; in the experiment with HOP-62 NSCLC, 95.5%; with NCI-H460 lung, 102%; in the experiment on HOP-92 NSCLC, -15.2% (active). In addition, the growth in the experiment with NCI-H522 lung is 92.6%; in the experiment with A549/ATCC NSCLC, 106%; with 786-0 renal, 104%; with COLO 205 colon, 114%; in the experiment with DU-145 prostate, 111%; in the experiment with K-562 leukemia it was 84.8%. For the same compound, the growth is 118% in the experiment on MALME-3M melanoma; 103% in the experiment with MDA-MB-231 breast; 108% with RXF 393 renal; 95.2% with SF-268 CNS; 110% in the experiment with SF-295 CNS; 102% with SF-539 CNS. Besides, the growth was 102% in the experiment on UACC-257 melanoma and 97.6% in the experiment with M14 melanoma.
For `CCCCC[C@H](O)C/C=C1/C(=O)C=C[C@@H]1C/C=C\CCCC(=O)O`, the growth in the experiment with NCI-H23 lung was 74.6%; with NCI-H226 lung, 83.7%; with NCI-H322M lung it was 91.1%; in the experiment on HOP-62 NSCLC, 84.1%; in the experiment on NCI-H460 lung it was 66.9%; with HOP-92 NSCLC, 97.2%. Moreover, the growth in the experiment with NCI-H522 lung is 46.3%; in the experiment on A549/ATCC NSCLC, 81%; with 786-0 renal it was 83.3%; in the experiment on COLO 205 colon, 78%; in the experiment on DU-145 prostate it was 67.8%; in the experiment on K-562 leukemia it was 30.1%. Moreover, the growth is 116% with MALME-3M melanoma; 87.9% with RXF 393 renal; 67% with SF-268 CNS; 93.7% in the experiment with SF-295 CNS; 92.8% in the experiment with SF-539 CNS; 85.8% in the experiment on UACC-257 melanoma. In addition, the growth in the experiment with M14 melanoma was 70.1%.
For `COc1c(B(O)O)cc(C)cc1-c1nc2ccc3[nH]ncc3c2c2c1CCCC2`, the growth was 70.9% in the experiment with NCI-H23 lung; 73.7% in the experiment with NCI-H226 lung; 106% with NCI-H322M lung; 43% in the experiment on HOP-62 NSCLC; 31.4% in the experiment on NCI-H460 lung; 53.8% in the experiment with HOP-92 NSCLC. Further, the growth is 37.3% in the experiment with NCI-H522 lung; 52.7% with A549/ATCC NSCLC; 48.3% in the experiment on 786-0 renal; 19.6% in the experiment with COLO 205 colon; 72.6% with DU-145 prostate; 24.1% in the experiment on K-562 leukemia. In addition, the growth with MALME-3M melanoma was 91.6%; in the experiment on MDA-MB-231 breast, 23.4%; with RXF 393 renal, -2.67% (active); with SF-268 CNS, 50%; in the experiment with SF-295 CNS it was 53.1%; in the experiment with SF-539 CNS, 12.5%. Moreover, the results for the growth in the experiment on UACC-257 melanoma and in the experiment on M14 melanoma were 102% and 97.4%, respectively.
`Cc1ccc(S(=O)(=O)N/N=C/C2(c3ccccc3)CC2)cc1`: the growth was 101% in the experiment on NCI-H23 lung; 113% with NCI-H226 lung; 111% in the experiment on NCI-H322M lung; 99% in the experiment with HOP-62 NSCLC; 95.1% in the experiment with NCI-H460 lung; 90.5% with HOP-92 NSCLC. Also, the growth is 105% in the experiment on NCI-H522 lung; 82% in the experiment with A549/ATCC NSCLC; 112% in the experiment with 786-0 renal; 116% with COLO 205 colon; 114% in the experiment on DU-145 prostate; 97.8% in the experiment with K-562 leukemia. In addition, the growth with MALME-3M melanoma is 110%; in the experiment on MDA-MB-231 breast, 102%; with RXF 393 renal it was 94.4%; in the experiment on SF-268 CNS, 111%; in the experiment on SF-295 CNS it was 94.7%; in the experiment with SF-539 CNS, 114%. For the same compound, the growth in the experiment with UACC-257 melanoma was 99.7%; with M14 melanoma, 115%.
For the compound `N#CC1=C(N)Oc2c(sc3c(Br)cccc23)C1c1ccc([N+](=O)[O-])cc1` (stereo unspecified), the growth was 11.7% in the experiment with NCI-H23 lung; 58.9% in the experiment with NCI-H226 lung; 40.6% in the experiment on NCI-H322M lung; 26.6% in the experiment with HOP-62 NSCLC; -7.51% (active) with NCI-H460 lung; -7.19% (active) in the experiment on HOP-92 NSCLC. In addition, the growth with NCI-H522 lung is -6.47% (active); in the experiment with A549/ATCC NSCLC, 24.7%; in the experiment with 786-0 renal, 10.2%; in the experiment with COLO 205 colon it was -49.7% (active); in the experiment with DU-145 prostate, 8.77% (active); with K-562 leukemia, 7.66% (active). For the same compound, the growth with MALME-3M melanoma was 93.2%; in the experiment on RXF 393 renal, 17.6%; in the experiment on SF-268 CNS, 13.5%; with SF-295 CNS, -5.7% (active); in the experiment on SF-539 CNS, -18% (active); in the experiment with UACC-257 melanoma, 87.1%. The growth in the experiment on M14 melanoma was 3.87% (active).
